High-throughput results from PubChem BioAssay.
Mac1 fbg enh: enhancers of human CD11b/CD18 binding to fibrinogen. P05107+P11215. K562 CD11b/CD18 adhesion to fibrinogen, ATPlite luminescence. activation, % at 10 µM. 93,000 compounds, 0.07% hits;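 active means 10 µM primary screen giving 50% or more activity, confirmed by 40% or more on retest at that dose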
MMP-13 inhibitor: blocks human MMP13 activity; P45452; MMP-13 fTHP FRET cleavage, Mca fluorescence; inhibition, % at 4 µM; 65,000 compounds, 0.07% hits; AID 570;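 active means inhibition above the mean of compound-free control plate wells plus 3 SD, cut at about 14% in these data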;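 further: 0% = DMSO wells and 100% = wells with reference MMP-13 inhibitor after basal subtraction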
FAK inh: blocks human focal adhesion kinase activity | biochemical FAK kinase activity assay | AID 727 | 97,000 compounds, 0.84% hits | inhibition, %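 (tested at 7 µM)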; in the data active means inhibition above about 19%;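 further: 0% = DMSO and 100% = reference compound high control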
Target sequence (Q05397 whole entry, looked up): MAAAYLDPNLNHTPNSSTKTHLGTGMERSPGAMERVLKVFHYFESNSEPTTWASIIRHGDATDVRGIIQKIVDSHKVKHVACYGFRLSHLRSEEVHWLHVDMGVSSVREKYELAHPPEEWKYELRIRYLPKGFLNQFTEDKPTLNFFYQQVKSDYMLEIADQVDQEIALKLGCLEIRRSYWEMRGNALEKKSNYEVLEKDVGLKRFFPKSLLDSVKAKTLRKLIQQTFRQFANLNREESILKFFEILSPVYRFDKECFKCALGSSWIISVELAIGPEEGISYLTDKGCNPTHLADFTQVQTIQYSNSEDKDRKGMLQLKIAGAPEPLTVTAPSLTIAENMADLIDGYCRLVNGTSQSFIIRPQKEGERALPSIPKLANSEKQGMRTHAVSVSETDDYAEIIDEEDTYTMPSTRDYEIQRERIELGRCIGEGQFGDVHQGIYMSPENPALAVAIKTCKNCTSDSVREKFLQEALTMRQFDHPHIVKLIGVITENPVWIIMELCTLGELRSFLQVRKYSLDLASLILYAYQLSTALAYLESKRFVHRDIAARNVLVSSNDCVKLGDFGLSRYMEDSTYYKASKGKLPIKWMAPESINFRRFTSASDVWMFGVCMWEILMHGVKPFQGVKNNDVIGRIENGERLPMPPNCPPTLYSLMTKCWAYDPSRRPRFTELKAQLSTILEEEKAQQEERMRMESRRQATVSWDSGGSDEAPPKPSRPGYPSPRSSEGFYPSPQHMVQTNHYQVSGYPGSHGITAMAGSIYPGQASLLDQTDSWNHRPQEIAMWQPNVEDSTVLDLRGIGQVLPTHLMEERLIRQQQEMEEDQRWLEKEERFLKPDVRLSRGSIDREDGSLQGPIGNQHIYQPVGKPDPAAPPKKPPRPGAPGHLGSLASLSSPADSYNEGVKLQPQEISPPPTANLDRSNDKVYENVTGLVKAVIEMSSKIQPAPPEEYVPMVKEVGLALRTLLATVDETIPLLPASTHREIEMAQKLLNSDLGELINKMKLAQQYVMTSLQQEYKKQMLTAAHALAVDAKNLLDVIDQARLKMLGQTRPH
Mac1 fbg inh: CD11b/CD18-fibrinogen binding inhibition | K562 CD11b/CD18 adhesion to fibrinogen, ATPlite luminescence; Mn2+ added to activate the integrin | P05107+P11215 | inhibition, % at 10 µM | 93,000 compounds, 0.54% hits;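 active means primary inhibition of 50% or more at 10 µM, then 40% or more on retest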
The depositor's hits bear a star; x = not tested or not shown. This is a sample that favours compounds with a hit; in the whole collection about 1.1% have one here.

SMILES	Mac1 fbg enh	MMP-13 inhibitor	FAK inh	Mac1 fbg inh
CC1(C)NC(=O)N(CCCSc2ccc(Cl)cc2)C1=O	-3	6	x	5
Cc1cc(C(=O)COC(=O)c2n[nH]c3ccccc23)c(C)n1C	-1	5	-4	-4
COc1ccc(C2=NO[C@@H]3C(=O)N(c4c(C)cccc4C)C(=O)[C@H]23)cc1OC	0	6	8	-17
Cc1c(Br)c([N+](=O)[O-])nn1CC(=O)N1CCCc2ccccc21	0	x	x	4
CC1(c2ccc3noc(-c4ccc(F)cc4)c3c2)OCCO1	-6	x	1	-46
Cc1ccc(CNC(=O)C2CCN(S(=O)(=O)N3CCOCC3)CC2)cc1	0	14	2	-3
COC(=O)Cc1cc(=O)n(-c2nc3ccccc3[nH]2)[nH]1	x	57*	-3	x
Cc1ccc(Nc2n[nH]c(C)c2[N+](=O)[O-])cc1C	8	x	x	0
CC1=NN(/C(=N\c2nnc(C)s2)Nc2ccc(C)cc2)[C@H](c2ccc(C)cc2)S1	x	x	21*	x
CCCCn1c(CN2CCN(c3cccc(Cl)c3)CC2)nc2c1c(=O)n(C)c(=O)n2C	-12	2	0	90
O=C(NC1CCCC1)c1sc(=S)n2c1[nH]c(=O)c1ccccc12	-8	5	-3	95*
CCN1CNC(=S)N(C(C)c2ccccc2)C1 (stereo not drawn)	-6	x	x	-14
O=C(c1ccc(Cn2cc(Br)cn2)o1)N1N=C(C(F)F)CC1(O)C(F)F (stereo not drawn)	-1	x	3	6
Cc1ccc(C)c(S(=O)(=O)Nc2ccccc2C(=O)Nc2ccccc2N2CCOCC2)c1	-4	x	-3	50*
CC1CCCCN1c1ncnc2ccccc12 (stereo not drawn)	-4	x	4	69*
COc1ccccc1-c1cc(C(=O)Nc2sc3c(c2C#N)CCC(C)C3)c2ccccc2n1 (stereo not drawn)	116	x	-2	-13
CCc1ccc(C(=O)COC(=O)CNC(=O)c2ccco2)cc1	0	-15	x	2
CC1=NOC(=O)/C1=C\c1ccc(-c2cc(Cl)ccc2Cl)o1	-6	x	-1	30
CC(=O)c1sc(NC(=O)C=C(C)C)nc1C	2	5	-3	-10
CC(C)CC(=O)Nc1nc(=S)ss1	-6	x	-1	75*
CNC(=O)CN1C(=O)c2cccc3cccc1c23	-2	x	1	24
CN(C)S(=O)(=O)Oc1ccsc1C(=O)Nc1cccc(Cl)c1	x	x	-2	x
O=C(CN1CCC(c2nc3ccccc3s2)CC1)NCc1cccs1	-8	0	1	100*
O=C(Cc1cccs1)Nc1nnc(Cc2ccccc2)s1	x	x	29*	x
CCc1ccc(OCC(=O)NC(NC(=S)Nc2ccccc2C)C(Cl)(Cl)Cl)cc1 (stereo not drawn)	-1	x	x	6
SMILES	Mac1 fbg enh	MMP-13 inhibitor	FAK inh	Mac1 fbg inh
COc1ccc(CSc2nc(C)cc(=O)[nH]2)cc1	-3	25*	-2	-8
O=C(NCc1ccco1)c1sc(=S)n2c1[nH]c(=O)c1ccccc12	-10	8	-5	96*
O=C(Cc1cccs1)Nc1nc(-c2ccc(F)cc2F)cs1	-6	x	3	65*
Cc1nnc(SCc2cnc(-c3ccc(C(C)C)cc3)s2)n1C	-6	-6	-1	70*
Cn1nc(-c2ccc(Cl)cc2)c2cc(C(=O)N3CCN(c4ccccn4)CC3)sc21	5	-4	-2	62*
O=CNC1CCCc2c1[nH]c1ccc(Cl)cc21 (stereo not drawn)	2	-23	1	-5
CCCCN(CCCC)CC(O)CN(c1cc([N+](=O)[O-])ccc1OC)S(=O)(=O)c1ccccc1 (stereo not drawn)	-3	x	x	11
O=C1NC(=O)/C(=C\c2ccccc2Oc2ccc(F)c(F)c2)S1	-8	x	-3	85*
Nc1c(-c2ccccc2)cnn1-c1ccc(C(=O)O)cc1	1	x	2	-32
NS(=O)(=O)c1ccc(NCc2ccccc2OCc2ccc(F)cc2)cc1	-6	x	-1	65*
COc1cc(-n2nc(C)c3c2OC(N)=C(C#N)C3c2ccccc2)c(Cl)c(Br)c1O (stereo not drawn)	-8	16*	-1	101
CCCCNc1cc(C)nc(NCc2ccccc2)n1	-13	4	2	85*
COc1ccc(N2CCN(CCCn3c(=S)[nH]c4ncccc4c3=O)CC2)cc1	3	x	0	62*
CN(C)S(=O)(=O)c1cccc(NC(=S)Nc2cc(Cl)cc(Cl)c2)c1	-6	x	1	100*
Fc1ccccc1NC(=S)NNc1ncc(C(F)(F)F)cc1Cl	-11	x	-1	81*
Cc1ccc2[nH]c3c(N4CCc5ccccc5C4)ncnc3c2c1	x	x	9	x
Nc1ccc(-c2nc3ccccc3[nH]2)cc1	0	-135	3	-55
COc1ccc(-c2csc3ncnc(NCCN4CCOCC4)c23)cc1	-1	-2	4	7
O=C(Nc1ccncc1)c1ccc2c(c1)C(=O)N(C1CCCCC1)C2=O	-7	x	2	86*
Cc1cccc(N(CC(=O)NC2CCCCC2)C(=O)CCC(=O)Nc2cc(C)ccn2)c1	x	4	x	x
Cc1cc(C(=O)N2CCC(C(F)(F)F)n3nccc32)on1 (stereo not drawn)	-2	0	3	17
COc1ccc(OCc2nn3c(-c4cccc(OC)c4)nnc3s2)cc1	-1	16*	4	0
Cc1ccccc1OCc1nnc(SCC(=O)Nc2ccc(N3CCOCC3)c(Cl)c2)n1C	-3	x	-1	-22
CC[n+]1c(/C=C2\C=C(C)CC(C)C2)sc2ccccc21 (stereo not drawn)	-6	x	1	59*
Cc1cc(Cl)c(S(=O)(=O)N2CCCCCC2)cc1OCC(=O)NC1CCCCC1	-5	x	4	77*
SMILES	Mac1 fbg enh	MMP-13 inhibitor	FAK inh	Mac1 fbg inh
Cc1oc2c(c1C(=O)Nc1ccc(C(=O)O)cc1)CCCC2	-4	x	-2	8
CC(=O)Nc1cccc(NC(=O)c2cc(-c3cccnc3)nc3ccc(Br)cc23)c1	53*	x	7	8
CCCCn1c(SCC(=O)NCc2ccco2)nc2c(sc3ccccc32)c1=O	12	x	2	54*
CCc1cc(/C(Cc2ccc3ccccc3n2)=N\O)c(O)cc1O	-9	2	2	60*
CCN1/C(=C2\SC(=S)N(Cc3ccccc3)C2=O)Sc2ccccc21	28	x	x	0
O=C(/C=C/c1ccccc1)C1C(=O)c2ccccc2C1=O	-7	x	x	87*
O=C(NC1CCCCC1)N(Cc1ccc(F)cc1)Cc1nc2ccccc2c(=O)[nH]1	-6	-2	2	25
COc1ccc(OC)c(-c2cc(C(=O)Nc3sc4c(c3C#N)CCC(C)C4)c3ccccc3n2)c1 (stereo not drawn)	93*	x	3	-10
CC(C)c1ccc(-c2cc(C(=O)N3N=C(C(F)F)CC3(O)C(F)F)c3ccccc3n2)cc1 (stereo not drawn)	-4	x	-4	78*
CN(C)c1ccc(C(c2nnnn2CCOC(=O)Nc2ccc(Cl)cc2)N2CCOCC2)cc1 (stereo not drawn)	-1	-1	-3	-7
NS(=O)(=O)c1ccc(CCNc2ncnc3sccc23)cc1	-4	4	11	82
CCOC(=O)C1=C(N)n2c(s/c(=C/c3ccco3)c2=O)=C(C(=O)OC)C1c1ccco1 (stereo not drawn)	48	14*	4	4
O=C(OCCN(C1=NS(=O)(=O)c2ccccc21)c1ccc(Cl)cc1)c1ccco1	-3	3	-4	0
CCN(CC)S(=O)(=O)c1cc([N+](=O)[O-])ccc1NNC(=O)Nc1ccc(Cl)c(Cl)c1	-5	x	13	99*
